Several values for one entry are separate records, joined by “and”; a condition that tells them apart may be missing. Equal values may be shown once. A structure can be active in one record and inactive in another. Activity calls are given as the source filed them. The calls were made as follows: active = hit-call score of the fitted dose curve at least 0.9, where 1 is the maximum; inactive = score below 0.9.

Our source for the AC50 and outcome values is PubChem BioAssay (EPA / NIEHS).

Assay [1] can be described thus: APR_HepG2_P-H2AX_72hr: Apredica 72-hour HepG2 Assay for H2AX Phosphorylation (AID 2282916).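 Also: phospho-histone H2A.x immunostain intensity per cell marking DNA damage.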 Particulars: imaging, actives raise or lower the signal. In a few lines: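 HepG2 human liver cells were exposed for 72 hr to compounds at 0.39–200 uM (10 concentrations, duplicate per plate) in 0.5% v/v DMSO. Fixed, permeabilized cells were immunolabeled for phospho-histone H2A.x with Hoechst 33342 and imaged by HCS fluorescence; bidirectional fit versus DMSO.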

Assay [2] is described as follows: APR_HepG2_MitoMembPot_72hr: Apredica 72-hour HepG2 Assay for Mitochondrial Membrane Potential (AID 2282917). The conditions noted are these: imaging, actives raise or lower the signal. In a few lines: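 Membrane potential read by MitoTracker Red CMXRos (250 nM, 30 min, pre-fixation) fluorescence imaging of HepG2 after 72 hr exposure. Ten concentrations, 0.39–200 uM, duplicate wells, 0.5% DMSO; fitted in both directions against DMSO baseline.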

A short description of assay [3]: APR_HepG2_MitoticArrest_72hr: Apredica 72-hour HepG2 Assay for Mitotic Arrest (AID 2282918). Particulars: high-content imaging, actives raise or lower the signal. The method in brief:
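Read-out is phospho-histone H3 immunofluorescence with Hoechst nuclear segmentation, imaged at 20x. Human HepG2 liver cells received ten concentrations (0.39–200 uM, final DMSO 0.5% v/v) for 72 hr before fixation. Gain or loss of signal was fitted relative to DMSO.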

Assay [4] can be described thus: APR_HepG2_MicrotubuleCSK_72hr: Apredica 72-hour HepG2 Assay for Microtubule CSK Stabilty (AID 2282919). The conditions noted are these: HepG2 microtubule cytoskeleton, high-content imaging, actives raise or lower the signal. The method in brief: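 Read-out is tubulin fluorescence intensity from high-content imaging of HepG2 cells, with nuclei identified by Hoechst 33342. Treatment lasts 72 h at 0.39–200 uM, and curves are fitted bidirectionally against the DMSO negative control.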

Assay [5] is described as follows: APR_HepG2_P-H2AX_24hr: Apredica 24-hour HepG2 Assay for H2AX Phosphorylation (AID 2282920). Particulars: high-content imaging, actives raise or lower the signal. In a few lines: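 HepG2, 24 hr, cpd 0.39–200 uM (10 conc, duplicate), DMSO 0.5% v/v final. Fix 3.7% formaldehyde, Triton X-100 permeabilize, anti-phospho-H2A.x 1:200 + Hoechst 2 ug/mL. Imaged, bidirectional fit vs DMSO.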

The nature of assay [6]: APR_HepG2_StressKinase_24hr: Apredica 24-hour HepG2 Assay for Stress Kinase (AID 2282922). Particulars: HepG2 stress kinase (phospho-c-Jun) imaging, actives raise or lower the signal. In a few lines:
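HepG2, 24 hr dosing, 0.39–200 uM in duplicate, 0.5% DMSO; formaldehyde fix (3.7%), 0.5% Triton X-100; anti-phospho-c-Jun + Cy3 secondary, Hoechst counterstain; ArrayScan imaging; bidirectional curve fit vs DMSO baseline.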

Assay [7] can be described thus: APR_HepG2_p53Act_72hr: Apredica 72-hour HepG2 Assay for p53 Activation (AID 2282923).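 Also: average cellular p53 protein immunofluorescence intensity in HepG2 cells.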 The conditions noted are these: high-content imaging, actives raise or lower the signal. The method in brief:
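Cells were dosed for 72 hr with compounds at 0.39–200 uM in duplicate (final DMSO 0.5% v/v), then fixed in 3.7% formaldehyde, permeabilized with Triton X-100 and immunostained for p53 (Cy5) with Hoechst 33342 nuclear counterstain.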

Assay [8] can be described thus: APR_HepG2_MitoMass_72hr: Apredica 72-hour HepG2 Assay for Mitochondrial Mass (AID 2282924).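 Also: MitoTracker Red CMXRos stain intensity per cell imaged as mitochondrial mass.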 Particulars: high-content imaging, actives raise or lower the signal. The method in brief: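 HepG2, 72 hr cmpd, 10 conc 0.39–200 uM in dup, DMSO 0.5% v/v. MitoTracker Red CMXRos 250 nM 30 min pre-fix; formaldehyde 3.7% fix 30 min RT. HCS imaging, gain/loss fit vs DMSO.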
Assay [9] in a line: APR_HepG2_NuclearSize_72hr: Apredica 72-hour HepG2 Assay for Nuclear Size (AID 2282925). Particulars: high-content imaging, actives raise or lower the signal. The method in brief:
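HepG2; cpd 0.39–200 uM, 10 conc, duplicate; 72 h; DMSO 0.5% v/v; fix 3.7% formaldehyde 30 min RT; Triton permeabilization; Hoechst 2 ug/mL; HCS imaging 20x; nuclear diameter; gain/loss fit vs DMSO.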

Assay [10] in a line: ATG_CRE_CIS: Attagene CIS-FACTORIAL HepG2 Assay for human cAMP Responsive Element (CRE) binding protein 3 (AID 2282926). Particulars: HepG2 CRE cis-reporter, Attagene multiplexed mRNA; actives raise or lower the signal. In a few lines:
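Human liver HepG2, transient MRTU transfection, 24 h compound exposure. Total RNA → oligo(dT) RT → PCR → 6-FAM primer extension → HpaI cut → CE. Activity called both directions vs DMSO.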

Assay [11] has as its target CCAAT/enhancer-binding protein beta (Homo sapiens) (UniProt P17676). The experiment in a line: ATG_C_EBP_CIS: Attagene CIS-FACTORIAL HepG2 Assay for human CCAAT/Enhancer Binding Protein (C/EBP) beta (AID 2282927). Particulars: HepG2 Attagene cis-factorial transcription factor reporter; actives raise or lower the signal. In a few lines:
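Changes in reporter mRNA, rather than exogenous chimeric receptor activity, reflect native C/EBP signalling in transfected HepG2 cells dosed for 24 h; transcripts are detected by RT-PCR and capillary electrophoresis.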

Assay [12] in a line: ATG_CMV_CIS: Attagene CIS-FACTORIAL HepG2 Assay for human CMV (Internal Marker) (AID 2282928).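 Also: endpoint acts as a background internal control marker rather than a target.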 The conditions noted are these: HepG2 CMV promoter reporter, transcription factor profiling; actives raise or lower the signal. The method in brief:
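HepG2 cells transiently transfected with multiple cis-regulated reporter units; 24 h compound exposure. Reporter mRNA quantified by RT-PCR, 6-FAM primer-extension labeling, HpaI digestion and capillary electrophoresis; bidirectional fitting against DMSO baseline.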

Assay [13] in a line: ATG_DR4_LXR_CIS: Attagene CIS-FACTORIAL HepG2 Assay for human Liver X Receptor (LXR), DR4 submotif (AID 2282929). Particulars: HepG2 Attagene DR4 cis-reporter, mRNA transcription; actives raise or lower the signal. The method in brief:
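Endogenous factor activity at a DR4 cis-element is read as reporter mRNA in transiently transfected HepG2 cells. Exposure lasts 24 h; transcripts are amplified, fluorescently labelled and sized by capillary electrophoresis, with DMSO as baseline.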

Assay [14] has as its target Aryl hydrocarbon receptor (Homo sapiens) (UniProt P35869). The experiment in a line: ATG_Ahr_CIS: Attagene CIS-FACTORIAL HepG2 Assay for human Aryl Hydrocarbon Receptor (Ahr) (AID 2282930). The conditions noted are these: HepG2 AhR cis-factorial reporter transcription; actives raise or lower the signal. The method in brief:
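HepG2, transient MRTU (cis) transfection, 24 h exposure. RNA → cDNA → PCR → 6-FAM primer extension → HpaI 2 h 37 C → CE. Fit: bidirectional, DMSO baseline.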

Assay [15] can be described thus: ATG_AP_1_CIS: Attagene CIS-FACTORIAL HepG2 Assay for human Activator Protein 1 (AP-1) (AID 2282931). The conditions noted are these: HepG2 Attagene cis-factorial AP-1 reporter mRNA; actives raise or lower the signal. The method in brief: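 Fluorescence of labelled PCR fragments separated by capillary electrophoresis gives reporter mRNA levels. HepG2 with transfected cis-regulated reporter units, 24 h exposure; DMSO serves as baseline for bidirectional curve fits.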

The nature of assay [16]: ATG_AP_2_CIS: Attagene CIS-FACTORIAL HepG2 Assay for human Activator Protein 2 (AP-2) (AID 2282932). The conditions noted are these: HepG2 AP-2 cis-reporter, Attagene transcription factor profiling; actives raise or lower the signal. The method in brief: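 Step one: transient transfection of HepG2 with reporter transcription units. Step two: 24 h chemical exposure. Step three: RNA extraction, RT-PCR, labelled fragment analysis by capillary electrophoresis; DMSO serves as baseline.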

The target of assay [17] is Retinoic acid receptor alpha (Homo sapiens) (UniProt P10276). Description: ATG_DR5_RAR_CIS: Attagene CIS-FACTORIAL HepG2 Assay for human Retinoic Acid Receptor Alpha (RARE), DR5 submotif (AID 2282934).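 As to AC50: reporter responds to endogenous RAR alpha beta and gamma in HepG2 not RARA alone.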 The conditions noted are these: HepG2 Attagene cis-factorial RARE DR5 reporter, mRNA; actives raise or lower the signal. In a few lines:
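HepG2, transient cis-reporter transfection, 24 h exposure. mRNA readout: RT-PCR, FAM label, HpaI cut, capillary electrophoresis. DMSO baseline, gain/loss fitting.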

A short description of assay [18]: APR_HepG2_StressKinase_72hr: Apredica 72-hour HepG2 Assay for Stress Kinase (AID 2282921). The conditions noted are these: HepG2 stress kinase (phospho-c-Jun) imaging, actives raise or lower the signal. The method in brief: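 Cells were exposed for 72 h to ten concentrations (0.39–200 uM, duplicate) at 0.5% v/v DMSO final, then fixed with 3.7% formaldehyde, permeabilized and immunostained for phospho-c-Jun (Cy3 secondary) with Hoechst nuclear counterstain.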

Assay [19] is described as follows: APR_HepG2_CellLoss_72hr: Apredica 72-hour HepG2 Assay for Cell Loss (AID 2282915). Particulars: high-content imaging. In a few lines: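 Cell number comes from Hoechst 33342-labelled nuclei, imaged at 20x after 3.7% formaldehyde fixation. Dosing was 0.39–200 uM, ten concentrations in duplicate, 0.5% DMSO final, for 72 h. Bidirectional fit relative to DMSO baseline.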

Assay [20] is described as follows: ATG_BRE_CIS: Attagene CIS-FACTORIAL HepG2 Assay for human Bone Morphogenetic Protein (BMP) Response Element (BRE) (AID 2282933). The conditions noted are these: HepG2 BMP response element reporter, Attagene transcription factor profiling; actives raise or lower the signal. The method in brief: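 Read-out: reporter mRNA induction quantified by RT-PCR and capillary electrophoresis after 24 h chemical exposure of transfected HepG2 cells. Endogenous factor activity on the BMP response element; gain or loss fitted against DMSO baseline.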

Sequence of CCAAT/enhancer-binding protein beta (Homo sapiens) (P17676 whole entry, looked up): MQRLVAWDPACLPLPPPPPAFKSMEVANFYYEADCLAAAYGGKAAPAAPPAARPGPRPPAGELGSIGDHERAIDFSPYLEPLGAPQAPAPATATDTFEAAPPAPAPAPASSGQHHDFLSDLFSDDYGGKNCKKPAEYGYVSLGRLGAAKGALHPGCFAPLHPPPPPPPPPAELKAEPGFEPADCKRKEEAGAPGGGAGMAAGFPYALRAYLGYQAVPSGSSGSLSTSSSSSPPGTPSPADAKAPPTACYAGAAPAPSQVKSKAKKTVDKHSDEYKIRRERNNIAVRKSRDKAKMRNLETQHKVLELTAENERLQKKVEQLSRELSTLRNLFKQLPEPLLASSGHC
Sequence of Aryl hydrocarbon receptor (Homo sapiens) (P35869 whole entry, looked up): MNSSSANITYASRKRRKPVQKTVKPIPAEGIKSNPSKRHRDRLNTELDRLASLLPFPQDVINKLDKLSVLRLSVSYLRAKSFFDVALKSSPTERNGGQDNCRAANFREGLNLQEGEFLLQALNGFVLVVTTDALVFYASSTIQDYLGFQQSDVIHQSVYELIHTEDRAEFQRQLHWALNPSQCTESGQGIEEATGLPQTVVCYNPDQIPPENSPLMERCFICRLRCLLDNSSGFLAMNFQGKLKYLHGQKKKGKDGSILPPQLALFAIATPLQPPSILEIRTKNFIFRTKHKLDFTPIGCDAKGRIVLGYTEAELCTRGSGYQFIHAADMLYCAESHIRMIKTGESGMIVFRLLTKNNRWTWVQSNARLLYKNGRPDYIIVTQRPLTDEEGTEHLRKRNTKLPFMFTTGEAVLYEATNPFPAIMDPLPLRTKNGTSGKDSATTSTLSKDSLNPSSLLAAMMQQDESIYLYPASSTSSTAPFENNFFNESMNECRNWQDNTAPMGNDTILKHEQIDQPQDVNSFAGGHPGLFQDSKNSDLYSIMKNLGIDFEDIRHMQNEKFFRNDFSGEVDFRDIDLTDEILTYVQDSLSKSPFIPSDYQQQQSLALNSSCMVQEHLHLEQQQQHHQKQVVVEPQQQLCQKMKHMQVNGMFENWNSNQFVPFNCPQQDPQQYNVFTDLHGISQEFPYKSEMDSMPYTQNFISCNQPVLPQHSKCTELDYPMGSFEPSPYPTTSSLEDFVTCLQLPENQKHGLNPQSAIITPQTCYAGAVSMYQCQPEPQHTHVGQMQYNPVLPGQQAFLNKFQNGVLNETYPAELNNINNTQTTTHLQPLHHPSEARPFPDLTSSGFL
Sequence of Retinoic acid receptor alpha (Homo sapiens) (P10276 whole entry, looked up): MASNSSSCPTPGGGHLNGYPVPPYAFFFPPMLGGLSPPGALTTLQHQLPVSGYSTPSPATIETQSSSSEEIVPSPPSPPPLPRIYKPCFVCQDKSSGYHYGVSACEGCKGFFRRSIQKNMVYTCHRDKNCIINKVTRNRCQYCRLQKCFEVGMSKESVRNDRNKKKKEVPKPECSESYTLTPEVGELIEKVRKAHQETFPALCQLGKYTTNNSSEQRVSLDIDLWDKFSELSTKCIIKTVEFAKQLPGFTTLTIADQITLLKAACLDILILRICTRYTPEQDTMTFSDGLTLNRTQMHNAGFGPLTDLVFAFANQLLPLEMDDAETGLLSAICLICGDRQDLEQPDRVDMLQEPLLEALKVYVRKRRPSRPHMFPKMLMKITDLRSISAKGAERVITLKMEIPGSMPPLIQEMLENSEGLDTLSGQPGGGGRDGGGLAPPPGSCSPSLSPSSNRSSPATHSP

For the molecule `CN(C)C(=S)SSC(=S)N(C)C`, the AC50 (usually the concentration giving half of the maximal activity seen) in assay [1] is 89.5 nM (active); in [3] it was 19.8 µM (active); in assay [4], 3.39 µM (active); in [5] it was 1.78 µM (active). For the same molecule, the call in assay [2], in assay [6], in [7], in assay [8], in [9] and in [10] was inactive. Moreover, the outcome in [11], in [12], in assay [13], in assay [14], in assay [15] and in assay [16] was inactive. Further, in assay [17], the molecule was called inactive.
With `C=CCC1=C(C)[C@@H](OC(=O)[C@@H]2[C@@H](C=C(C)C)C2(C)C)CC1=O`, the molecule was called inactive in assay [1], in assay [2], in assay [18], in assay [6], in assay [8] and in [9]. The outcome in assay [11], in [12], in [13], in assay [14], in assay [15] and in [16] was inactive. Moreover, the half-maximal activity concentration (AC50) in assay [3] is 67.4 µM (active); in [4], 79.5 µM (active); in [5], 118 µM (active); in assay [7], 107 µM (active); in assay [10], 7.32 µM (active); in assay [17], 2.87 µM (active).
Regarding `COC(=O)c1ccccc1C(=O)OC`, the call in [19], in assay [1], in [2], in assay [4], in [5] and in assay [6] was inactive. Moreover, the molecule was classed as inactive in assay [7], in assay [9], in [10], in assay [11], in [12] and in assay [13]. Besides, the result in assay [14], in assay [15], in [16], in assay [20] and in assay [17] was inactive.
In the case of `Fc1ccc(Oc2ccnc3cc(Cl)cc(Cl)c23)cc1`, the result in assay [1], in assay [2], in assay [3], in [4], in assay [6] and in assay [7] was inactive. In addition, the molecule was classed as inactive in assay [8], in [9], in assay [10], in [11], in [14] and in assay [15]. In addition, the call in [16] and in [20] was inactive. In addition, the concentration at half-maximal activity (AC50) in assay [5] is 100 µM (active); in assay [12], 6.43 µM (active); in assay [13] it was 2.72 µM (active); in assay [17], 2.77 µM (active).
For `Cc1c(F)c(F)c(COC(=O)C2C(/C=C(\Cl)C(F)(F)F)C2(C)C)c(F)c1F` (stereo not given), the outcome in assay [19], in [1], in [2], in assay [4], in assay [5] and in assay [6] was inactive. Moreover, the result in assay [7], in assay [9], in assay [10], in [11], in assay [12] and in assay [13] was inactive. Also, the molecule was called inactive in assay [14], in [15], in [16], in assay [20] and in assay [17].
Consider `CO/C=C(/C(=O)OC)c1ccccc1Oc1cc(Oc2ccccc2C#N)ncn1`, for which the AC50 in [1] was 53.2 µM (active) and 42.2 µM (active); in [2] it was 164 µM (active); in assay [7], 50.7 µM (active) and 53 µM (active) and 50.6 µM (active); in [10] it was 21 µM (active); in assay [11], 7.46 µM (active); in [13], 41.8 µM (active) and 26.2 µM (active) and 52.9 µM (active). For the same molecule, the concentration at half-maximal activity (AC50) in assay [14] was 106 µM (active) and 122 µM (active); in assay [15], 9.92 µM (active). Further, the outcome in assay [1], in assay [2], in assay [4], in assay [5], in [6] and in assay [7] was inactive. The molecule was classed as inactive in [9], in [10], in assay [11], in [12], in [13] and in [14]. The call in assay [15], in [16] and in assay [17] was inactive.
